Screening data: PubChem BioAssay, National Center for Advancing Translational Sciences (NCATS)
In the library only some 19% were active in any assay of this set; here they are far more common.
Marburg entry inh – Marburg virus entry inhibition; AID 540276; Potency, µM (top dose mostly 37.8 µM), without a hit: at the highest dose activity change, negative = inhibition, hits mostly inhibitors; Marburg virus pseudotyped entry inhibition, cell reporter; hit rate 1.8% among 300,000; calls by dose curve; tested in HEK293 cells; also: potency is read from the fitted curve at half-maximal effect; % is scaled to controls: 0 for no effect and ±100 for the full control effect
Shiga toxin inh – Shiga toxin inhibition; Vero cells, Shiga toxin protein synthesis inhibition reporter; inhibition, % at 38.7 µM; hit rate 9.2% among 290,000; in the data active = inhibition mostly above about 28%, no sharp cut-off; inactive = mostly below about 43%; also: 0% is about no effect
Pf growth 48h – P. falciparum growth inhibition at 48 hours (one generation) | AID 504832 | hit rate 5.9% among 310,000 | P. falciparum luciferase growth in erythrocytes, 48 h | Potency, µM (highest dose often 28.7 µM), for inactives: at the highest dose activity change, negative = inhibition, usual class: inhibitors; also: potency is read from the fitted curve at half-maximal effect; % is scaled to controls: 0 for no effect and ±100 for the full control effect
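First compound was added to culture medium, then infected red cells at 0.1% parasitemia and 2% hematocrit (final). After incubation at 37 C under 5% CO2, luciferase detection reagent was dispensed and light output recorded.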
LASV entry inh – inhibitors of Lassa virus binding or cell entry; Lassa virus pseudotype entry inhibition, cell reporter; AID 540256; Potency, µM (top dose mostly 37.9 µM), for the others: at the top dose activity change, negative = inhibition, usual class: inhibitors; hit rate 1.2% among 300,000; calls by dose curve; tested in HEK293 cells; also: potency is read from the fitted curve at half-maximal effect; % is scaled to controls: 0 for no effect and ±100 for the full control effect; nearly all actives have a fitted effect of over 50% in size
Cycloheximide cs – counter-screen hit for Shiga toxin inhibitors, cycloheximide; cell reporter, cycloheximide protein synthesis inhibition counterscreen; max response, %; hit rate 12% among 300,000; in the data active = max response mostly above about 13%, no sharp cut-off; inactive = mostly below about 14%; also: read at 38.3 µM for the half of the compounds with a filed dose; 0% is about no effect
Pf growth 96h – P. falciparum growth inhibition at 96 hours | hit rate 6.9% among 320,000 | P. falciparum luciferase reporter growth, 96 h | Potency, µM (top dose mostly 28.7 µM), for inactives: at the highest dose activity change, negative = inhibition, usual class: inhibitors; also: potency is read from the fitted curve at half-maximal effect; % is scaled to controls: 0 for no effect and ±100 for the full control effect
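Two-generation exposure (96 h) targets delayed-death phenotype. Reporter parasites carrying integrated firefly luciferase, in red cells at 2% hematocrit and 0.05% parasitemia final, kept at 37 C, 5% CO2; luminescence loss indicates inhibition.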
* marks the source's active call; other numbers are inactive results; i = inactive; ? = inconclusive; / = no result shown; + = active, no number; ! = not active in a repeat; [ ] = dose if it differs, or a comment. Unless noted, calls follow the shape of the dose curve; as a rule, active = well fitted inhibition curve with a large enough effect; inconclusive = small, poorly fitted or top-dose-only effect, or another doubt; inactive = no such curve, though single readings can be large or run the other way.

SMILES	Marburg entry inh	Shiga toxin inh	Pf growth 48h	LASV entry inh	Cycloheximide cs	Pf growth 96h
COc1ccc(-n2c(C)cc(/C=C3/SC(=O)N(CC(=O)N4CCOCC4)C3=O)c2C)cc1	-26.9%	-3.6	-3.0%	-1.6%	5.6	?
O=C(COc1ccc2ccccc2c1)NNC(=O)c1cnccn1	-41.2%	-7.0	14.7µM*	8.2%	-2.9	9.28µM*
Cc1c(NC(=S)/C=C2\N(C)c3ccccc3C2(C)C)c(=O)n(-c2ccccc2)n1C	5.4%	-11.9	1.8%	2.6%	2.0	1.3%
COc1ccccc1NC(=O)NCc1ccccc1F	22.3%	13.5	52.3%	0.0%	0.4	1.4%
O=C(c1ccc(N2CCOCC2)cc1[N+](=O)[O-])N1CCOCC1	1.0%[46.1 µM]	-13.6	-1.8%	-4.9%[46.1 µM]	-5.6	-2.6%
COc1cccc(-n2nnc3c(=O)n(CC(=O)Nc4ccccc4C)cnc32)c1	/	-15.5	-26.4%[1.15 µM]	/	-6.6	-10.0%
COc1cccc(C(=O)OCC(=O)NC23CC4CC(CC(C4)C2)C3)c1	21.6%	/	/	3.7%	/	/
Cc1ccc(N(CC(=O)NC2CCCC2)C(=O)c2ccc(C)s2)cc1	-17.2%	13.8	-19.9%	3.4%	2.5	-3.7%
OCC1(Cc2ccccc2Cl)CCN(C/C=C/c2ccccc2)CC1	/	-3.7	11.7µM*	/	-0.7	3.3%
CC(C)(C)c1ccc(OCC(=O)O)cc1	?	-17.1	?	10.4%	-2.6	24.5%
Nc1ncnc2nc(SCCN3CCCCC3)[nH]c12	-7.3%	-5.5	-7.3%	10.7%	-2.7	8.9%
Nc1ccc(C(=O)OCC(=O)N2CCc3ccccc3C2)cc1[N+](=O)[O-]	24.4%	56.9*	48.1%	?	38.5*	-27.4%
CCOc1ccc(N(CC(=O)Nc2ccc(OC)cc2)S(=O)(=O)c2c(C)noc2C)cc1	-5.9%	3.0	/	/	-3.8	6.57µM*
Cc1ccc(CSCC(=O)Nc2ccc3c(c2)OCO3)cc1	?	57.4*	/	-1.3%	21.3	-100.0%
CCCC(=O)Nc1c2c(nn1-c1ccc(F)cc1)CS(=O)(=O)C2	-33.3%[46.1 µM]	-11.7	1.3%	-16.8%[46.1 µM]	-5.3	?
COc1ccc(CN(C2CCCC2)S(=O)(=O)c2ccc(-n3cnnn3)cc2)cc1	?	27.6	?	-23.3%	-3.9	/
O=C1C2CCCN2C(=O)N1CCCCN1CCN(c2ccccc2)CC1 (stereo not drawn)	6.3%	-6.1	8.3%	-13.8%	2.4	0.0%
CCOc1ccc(OCc2ccc(C(=O)NN)o2)cc1	/	53.7*	71.6%	/	30.3*	181.9%
Cc1ccc(N(CCC(=O)O)S(=O)(=O)c2ccccc2)cc1	?	-13.8	-15.6%	0.7%	0.4	31.6%
Cc1ccc(Cn2nnnc2CN2CCC(O)(c3ccc(F)cc3)CC2)cc1	-2.1%	2.0	13.1µM*	-24.3%	-2.2	36.2%
CCCOc1ccc(-c2nnc(N)s2)cc1	?	105.1*	-6.4%	-19.1%	39.7*	/
CCCCC(=O)Nc1cnc(NC(=O)c2ccco2)cc1C	-6.4%[46.1 µM]	63.7*	94.9%	-18.6%	20.7*	43.4%
CCC(=O)N1CCc2cc(S(=O)(=O)NCCC(=O)Nc3ccccc3C)ccc21	10.4%	-16.8	?	?	-2.7	11.7µM*
Cc1ccc(C)c(NC(=O)CCc2c(C)nn(-c3ccc(N4CCCCC4)nn3)c2C)c1	?	-2.3	-8.2%	?	18.0	?
Cc1cc(C)cc(NC(=O)CCc2c(C)nn(-c3ccc(N4CCOCC4)nn3)c2C)c1	?	35.1	-2.4%	-1.5%[46.1 µM]	26.1*	?
SMILES	Marburg entry inh	Shiga toxin inh	Pf growth 48h	LASV entry inh	Cycloheximide cs	Pf growth 96h
Cc1ccc(-c2nn(-c3ccccc3)cc2CO)o1	?	84.7*	488.7%	-19.6%	33.6*	43.7%
Cc1ccc(NC(=O)COc2cccc(C)c2C)cc1S(=O)(=O)N1CCCCCC1	?	/	?	11.2µM*	/	?
Cc1ccc(-n2ncc3c(NCCc4ccc(S(N)(=O)=O)cc4)ncnc32)cc1	/	/	/	21.9%[46.1 µM]	/	/
Cc1cc(C)n2nc(SCC(=O)N3CCN(c4ccc(F)cc4)CC3)nc2n1	/	/	?	/	/	6.57µM*
COc1ccc(N2C=C3C(=O)C(C)(OC(=O)CCc4ccccc4)C(=O)C=C3C=C2c2ccc(C#N)cc2)cc1 (stereo not drawn)	/	-5.8	?	/	-2.5	?
O=S(=O)(c1ccc(Cl)cc1)N1CCN(C(=S)Nc2ccccc2F)CC1	-11.8%[46.1 µM]	-3.5	0.928µM*	-12.0%[46.1 µM]	-3.3	?
Cc1ccccc1C(=O)c1cccn1CC(=O)NCCCN1CC(C)CC(C)C1 (stereo not drawn)	?	-8.9	0.0%	16.1%[46.1 µM]	-3.3	?
CCc1ccc(Nc2nnc(SCC(=O)N(C)C3CCS(=O)(=O)C3)s2)cc1 (stereo not drawn)	/	22.6	9.28µM*	/	16.9*	?
O=[N+]([O-])c1ccc(N/N=C/c2ccccc2O)cc1	/	89.1*	?	/	65.0*	35.7%
Cc1cc(C)n2nc(SCC(=O)N3CCOCC3)nc2n1	/	/	30.6%	/	/	-5.9%
CC(=O)Nc1ccc2nc(NC(=O)COc3ccccc3)sc2c1	27.4%	25.0	10.1%	14.1%	15.0	77.7%
O=C(CN1CCCC1)Nc1ccc(Cl)cc1C(=O)c1ccccc1	?	-12.0	-6.3%	18.2%[46.1 µM]	5.8	-12.5%
CCOC(=O)/C=C1\SCC(=O)N1CC(=O)NC(C)C	?	-17.3	/	26.4%	-5.3	-1.7%
CC(O)c1nc2ccccc2n1Cc1nnc(-c2ccc(Cl)cc2)o1 (stereo not drawn)	8.6%	28.4	-14.9%	20.9%	21.4*	-17.4%[5.75 µM]
Cc1cc(Nc2ncc(Cl)cc2Cl)n[nH]1	10.2%	74.2	27.6%	0.5%	14.7*	/
Cc1nn2c(C)c(C(=O)NCc3ccc(OC(C)C)cc3)cnc2c1-c1ccc(F)cc1	/	/	/	-5.9%[46.1 µM]	/	/
COCCN1Cc2cc3cc(C)ccc3nc2SC1=Nc1cccc(OC)c1	/	-1.5	14.7µM*	/	1.3	0.7%
Cc1ccc(NC(=O)CNc2ccccc2N2CCCC2=O)cc1S(=O)(=O)N1CCCCC1	?	/	10.4µM*	?	/	9.28µM*
COc1ccc(C2=NN(c3nc(C(=O)O)cs3)C(O)(C(F)(F)F)C2)c(OC)c1 (stereo not drawn)	8.3%[46.1 µM]	21.1	8.7%	-12.7%	-0.3	369.8%
Cc1ccc(S(=O)(=O)N=Nc2c(O)[nH]c3ccccc23)cc1	28.7%	-9.5	5.2%	5.6%	-8.4	11.7µM*
Cc1ccc(C(=O)N/N=C\c2ccc[nH]2)cn1	-23.7%	23.8	/	-0.1%	18.6*	19.1%
Cc1c(C)n(Cc2ccc(F)cc2)c2ccc(C(=O)NCCCN3CCOCC3)cc12	?	-3.7	9.28µM*	?	-4.9	33.3%
COc1ccc(N2CCN(S(=O)(=O)c3cc(Br)cc4c3N(C(=O)C3CC3)CC4)CC2)cc1	?	/	/	-2.5%[46.1 µM]	/	/
COc1ccc(NC(=O)C2Cc3ccccc3N2C(=O)c2ccccc2)c(OC)c1 (stereo not drawn)	/	/	/	-5.3%[46.1 µM]	/	/
O=C(NN=Cc1ccccc1Cl)c1ccc([N+](=O)[O-])cc1	10.6%[46.1 µM]	/	/	9.5%[46.1 µM]	/	/
COc1ccc(Cl)cc1C(=O)NCc1ccc2c(c1)OCO2	?	24.1	?	-1.8%[46.1 µM]	10.5	-1.0%
COc1ccc(NC(=O)C(c2ccccn2)N(C(C)=O)c2ccc(C)cc2)cc1 (stereo not drawn)	-1.5%	60.3*	29.7%	-9.6%	15.8*	?
